From PubChem
Compounds with a hit are over-represented: about 3.1% of the library has one in this group of screens.
14-3-3 Bad inh – disrupts binding of bovine 14-3-3 zeta to phospho-Bad peptide. AID 781. inhibition, % at 21.7 µM. 0.71% of 220,000 active. P63103. TR-FRET 14-3-3zeta/Dy647-pBad peptide displacement, 1 h;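 active = inhibition above about 70%, limit read from the data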;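 note: 0% = full 14-3-3 plus peptide FRET controls and 100% = background without 14-3-3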
Target sequence (P63103 whole entry, looked up): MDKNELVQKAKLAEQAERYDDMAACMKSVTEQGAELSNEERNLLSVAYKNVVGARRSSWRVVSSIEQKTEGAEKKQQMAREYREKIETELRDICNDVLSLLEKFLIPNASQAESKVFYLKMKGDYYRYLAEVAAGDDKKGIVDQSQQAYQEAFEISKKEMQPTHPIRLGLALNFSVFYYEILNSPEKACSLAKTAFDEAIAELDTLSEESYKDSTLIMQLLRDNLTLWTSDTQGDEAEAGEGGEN
p47phox inh – p47phox (human) inhibition; P14598; p47phox/p22phox peptide binding, fluorescence polarization, 2 h; inhibition, % at 24.7 µM; 0.53% of 220,000 active; AID 1274;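 active = inhibition above about 30%, limit read from the data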;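 note: 0% = p47phox with labelled peptide and 100% = labelled peptide alone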
Mcl1 Bid PPI – disrupts binding of human Mcl-1 to Bid peptide | Q07820 | TR-FRET Mcl-1/Bid-Dy647 peptide binding, 1536-well | inhibition, % at 21.7 µM | 0.97% of 220,000 active | AID 1021;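 active = compounds that cut the binding signal by more than half at the single screening dose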;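 note: His-tagged Mcl-1 with europium anti-His antibody binding Bid BH3 peptide; 0% = Mcl-1 plus peptide wells and 100% = peptide-only wells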
Target sequence (Q07820 whole entry, looked up): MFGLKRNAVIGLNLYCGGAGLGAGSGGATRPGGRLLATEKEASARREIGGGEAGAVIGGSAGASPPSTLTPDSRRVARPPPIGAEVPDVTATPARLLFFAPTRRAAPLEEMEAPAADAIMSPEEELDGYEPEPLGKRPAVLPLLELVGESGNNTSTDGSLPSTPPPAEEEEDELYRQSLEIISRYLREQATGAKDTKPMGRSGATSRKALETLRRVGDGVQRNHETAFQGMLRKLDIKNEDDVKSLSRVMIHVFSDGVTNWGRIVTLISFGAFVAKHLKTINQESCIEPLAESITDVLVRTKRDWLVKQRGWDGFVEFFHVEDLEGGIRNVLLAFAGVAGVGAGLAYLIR
Mcl1 Noxa PPI – Mcl-1/Noxa interaction inhibition | Q07820 | TR-FRET Mcl-1/Noxa peptide binding, 2 h | inhibition, % at 21.7 µM | 1.5% of 220,000 active | AID 1022;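 active = compounds that cut the protein-peptide binding signal by more than 50% relative to plate controls in a single-dose test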;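 note: His-tagged Mcl-1 with rhodamine Noxa BH3 peptide and terbium anti-His antibody; 0% = Mcl-1 plus Noxa peptide wells and 100% = peptide-only wells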
Bim-Mcl-1 – disrupts Bim peptide binding to human Mcl-1; 0.1% of 190,000 active; Bead-based flow cytometry, Bim peptide-Mcl-1 binding; Q07820; inhibition, % at 10 µM; in the data active = inhibition above about 40%;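 note: 0% = no compound tracer wells and 100% = peptide blocker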
The depositor's hits bear a star; . = no result given; [ ] = remark or other dose.

SMILES	14-3-3 Bad inh	p47phox inh	Mcl1 Bid PPI	Mcl1 Noxa PPI	Bim-Mcl-1
O=c1cc(CSc2ccccn2)c2ccccc2[nH]1	81.2*[fluorescence artefact?]	0.1	11.1	8.6	1.0
COCCCNCCCCOc1ccc(Br)cc1C	6.4	41.1*	3.9	20.7	-2.0
Cc1ccc(C)c(-c2nnc(OCC(=O)Nc3cc(C)on3)c3ccccc23)c1	7.0	-15.7	-4.5	11.2	0.0
CC(NC(=O)Cn1cnc2c1c(=O)n(C)c(=O)n2C)c1ccccc1 (stereo not drawn)	-11.0	-0.4	94.2*	20.5	1.0
O=C1NN(c2ccc(Cl)c(Cl)c2)C(=O)/C1=C/c1cccc(OC(=O)c2cccs2)c1	54.0	-20.1	90.0*	96.3*	-1.0
Cc1nnc(Sc2cc(C(=O)NC3CC3)c3ccccc3n2)s1	0.5	2.7	98.6*	0.3	.
O=C(Cc1c[nH]c2ccccc12)OCC(=O)c1ccccc1	-5.6	-4.2	-31.9	-16.0	0.0
O=C(O)/C=C/C(=O)Nc1ccc2c(c1)NC(=O)CO2	4.4	-3.2	18.0	50.8*	0.0
O=C(Nc1ccc(Oc2nnc(-c3ccccc3)c3ccccc23)cc1)c1ccccc1	21.2	1.1	2.2	-18.7	-5.0
CC1CCc2cc(F)ccc2N1C(=O)C12CCC(C)(C(=O)O1)C2(C)C (stereo not drawn)	91.8*	-9.1	-0.4	1.8	0.0
Cc1ccc(NS(=O)(=O)c2cc([N+](=O)[O-])ccc2NNC(=S)Nc2cc(C)ccc2C)c(C)c1	-9.9	-20.2	-39.9	43.8	0.0
Cc1ccc(N2CCN(C(=O)c3ccccc3)CC2)c(C)c1	7.5	91.5*	-7.1	6.0	-3.0
O=C(Cc1ccc(Cl)cc1)Nc1ccc(SC(F)F)cc1	-11.3	-14.2	-1.7	16.0	-1.0
COc1cc2nc(SCc3ccc(C(F)(F)F)cc3)n(Cc3cccs3)c(=N)c2cc1OC	-15.8	-20.3	-11.6	-4.0	0.0
CC1(OC(=O)C2CCCC2)C(=O)C=C2C=C3CCCCN3C=C2C1=O (stereo not drawn)	-3.9	-9.1	-144.6	9.6	.
O=C(NCc1cccnc1)C(=O)NCC(c1ccco1)N1CCN(c2ccccc2F)CC1 (stereo not drawn)	-24.6	-4.1	-40.3	10.4	-6.0
Nc1ccc2c(c1)OC1(CCCCC1)O2	99.7*	44.8*	-59.3	5.1	-3.0
CC1(OC(=O)c2ccc(Cl)nc2)C(=O)C=C2C=C3CCCN3C=C2C1=O (stereo not drawn)	3.6	22.4	-105.7	58.7*	.
COc1cc(/C=N/NC(=O)c2ccc(COc3ccccc3Cl)o2)cc(Br)c1O	37.7	15.1	40.4	72.6*	-19.0
O=C(CN1C(=O)c2ccccc2C1=O)Nc1ccccc1C(=O)NC1CCCCC1	9.4	-18.4	-4.0	-4.5	4.0
COc1ccc(CNC(=O)C2CC(c3cc(C(F)(F)F)cc(C(F)(F)F)c3)=NO2)cc1 (stereo not drawn)	-3.3	-12.1	1.1	-8.4	.
C=CCN1CC(C(=O)N2CCC(Cc3ccc(Cl)cc3)(C(=O)OCC)CC2)CC1=O (stereo not drawn)	4.1	-8.1	-12.3	-19.6	.
NCCCCCc1nnc(SCC(N)=O)o1	-1.0	-3.7	-22.0	8.4	0.0
CC(C)(CO)NCC(O)Cn1cc(C=O)c2ccccc21 (stereo not drawn)	100.1*	2.0	-14.4	16.3	-1.0
CSc1nc2c(c(=O)[nH]1)CCCC2	7.1	-4.7	-8.8	-19.4	-1.0
SMILES	14-3-3 Bad inh	p47phox inh	Mcl1 Bid PPI	Mcl1 Noxa PPI	Bim-Mcl-1
O=C(c1cccc(Cl)c1)N1CCC(N2CCC(C(=O)N3CCOCC3)CC2)CC1	-15.5	-44.7	-27.3	2.8	-1.0
COc1ccccc1/C=C(/NC(=O)c1ccc(Cl)cc1Cl)C(=O)O	85.5*	-5.4	-33.2	3.7	-2.0
S=c1[nH]c(-c2ccccc2)cn1/N=C/c1ccccc1Br	-1.7	3.4	-33.9	27.5	-6.0
CC(=O)N1C(=O)CC(C)N(C(C)=O)c2ccc([N+](=O)[O-])cc21 (stereo not drawn)	18.6	-7.3	17.9	9.4	-3.0
Cc1cc(C)n(CCCNCC(O)c2ccccc2)n1 (stereo not drawn)	84.7*	4.4	38.5	28.1	2.0
COc1cc(C(CC(=O)O)n2cnnn2)ccc1OC(C)C (stereo not drawn)	-19.4	-11.5	-14.9	13.6	0.0
C#CCOCCOCCOCCNc1nc(N2CCN(C(=O)C(Cc3ccc(O)cc3)n3cc(C(N)CC(C)C)nn3)CC2)nc(N2CCN(C(=O)C(Cc3cc4ccccc4[nH]3)n3cc(C(N)Cc4ccc(O)cc4)nn3)CC2)n1 (stereo not drawn)	25.3	0.2	96.3*	36.7	-5.0
O=C(Nc1ccc2cn[nH]c2c1)c1c(Cl)cccc1Cl	4.6	-3.5	1.7	-2.8	-7.0
Cc1cnc(C(=O)Oc2c(C)ccc(C)c2C)cn1	-2.1	-2.3	-13.8	-3.6	-1.0
CCOC(=O)c1c(C)n(-c2ccc(C)cc2)c2ccc(OCC(O)CN3CCN(C)CC3)cc12 (stereo not drawn)	42.7	54.0*	4.5	13.1	-2.0
CN(CC(=O)Nn1cnnc1)S(=O)(=O)c1ccccc1	73.2*	-6.3	-17.2	9.2	0.0
O=[N+]([O-])c1ccc(/C=N/n2cnc3ccccc32)s1	5.1	-6.9	-8.1	10.2	0.0
COc1ccc(N2C(=O)CC(S/C(N)=N/N=C/c3ccnc4ccccc34)C2=O)cc1 (stereo not drawn)	75.4*[fluorescence artefact?]	26.9	81.0*	35.4	-3.0
O=C(CN1CCOCC1)NCc1ccccc1	-0.6	42.6*	-23.6	-1.4	-1.0
O=C(c1cc2ccccc2oc1=O)N(Cc1ccc2c(c1)OCO2)Cc1ccco1	-2.5	-5.0	-30.6	8.6	1.0
CCc1nnc(NS(=O)(=O)c2ccc(NC(=O)c3cc4ccccc4oc3=O)cc2)s1	-0.6	-4.9	7.5	64.3*	-7.0
Cc1[nH]nc2c1C(c1ccsc1)C1=C(CC(C)(C)CC1=O)N2 (stereo not drawn)	-9.7	-3.4	-50.0	-12.7	2.0
Cc1cc(N/N=C/c2ccc(O)c(C)c2O)nc(-c2ccccc2O)n1	26.2	-5.0	74.6*	89.2*	-2.0
O=[N+]([O-])c1ccc(O)c(C=Nc2ccc3nc(-c4ccccc4)[nH]c3c2)c1	49.7	-8.2	63.3*	62.4*	0.0
C/C(=N\Nc1ccc(C(=O)O)cc1)c1ccc2c(c1)Nc1ccccc1S2	9.7	-18.1	56.8*	87.1*	.
O=C1N=c2ccccc2=C1c1sc(Nc2ccc(O)cc2)nc1O	82.9*	-77.4	49.8	83.0*	1.0
COc1ccc(C2SCC(=O)N2CCCN(C)C)cc1 (stereo not drawn)	-0.9	-4.0	91.5*	5.8	-1.0
CCOC(=O)Cn1c2ccc(OC)cc2c2nc3ccccc3nc21	34.9	-1.8	58.9*	25.8	3.0
COc1cc(-c2nc(-c3ccccc3)c(-c3cccs3)[nH]2)cc(OC)c1OC	4.3	-33.9	-14.5	-8.4	5.0
COCCNC(=O)c1c(N)n(/N=C/c2ccc(F)cc2)c2nc3ccccc3nc12	-8.1	-10.7	-7.8	13.2	.
